Rows were chosen to be rich in hits. Some 3.5% of all compounds tested hit in one or more screens of this group.
BJeLR lethal: MLPCN primary cell-based screen for lethality selective to Ras in HRASV12 cells; BJeLR (HRASV12) viability, CellTiter-Glo ATP luminescence, 48 h; inhibition, % (test concentration not listed); actives 0.17% (n = 300,000); AID 1554, 2009; in the data active = inhibition above about 50%; inconclusive = no clear call, values can overlap the other calls
Autofluor counter: counter-screen for toxin protease inhibitors: compound fluorescence; fluorescence intensity (test concentration not listed); compound autofluorescence counterscreen, microsphere flow cytometry; hits give high values; actives 3.1% (n = 360,000); in the data active = fluorescence intensity above about 16000; inconclusive = no clear call, values can overlap the other calls
BoNT A protease: BoNT/A light chain protease inhibitors, primary screen, biochemical, flow cytometry, MLPCN library; actives 0.17% (n = 360,000); inhibition, % at 10 µM; AID 588499, 2011; multiplex microsphere protease substrate cleavage; Botulinum neurotoxin type A light chain protease (Clostridium botulinum A str. ATCC 3502); also: plate controls were buffer without enzyme for full effect and enzyme alone for no effect
Anthrax LF inh2: Bacillus anthracis LF protease inhibitors, primary screen, biochemical, multiplex microsphere, MLPCN library | multiplex microsphere protease cleavage assay | inhibition, % at 10 µM | Lethal factor (Bacillus anthracis), P15917 | AID 588501, 2011 | actives 0.12% (n = 360,000); also: plate controls were buffer without enzyme for full effect and enzyme alone for no effect
BoNT-F LC inh: BoNT/F light chain protease inhibitors, primary screen, biochemical, flow cytometry, MLPCN library | inhibition, % at 10 µM | AID 588497, 2011 | actives 0.22% (n = 360,000) | Botulinum neurotoxin type F light chain protease (Clostridium botulinum) | Multiplex microsphere protease cleavage assay; in the data active = inhibition above about 35%, passing the limit was not always enough; inconclusive = no clear call, values can overlap the other calls; also: plate controls were buffer without enzyme for full effect and enzyme alone for no effect
* hit, by the source's call; ? = inconclusive; · = not tested or not shown. Rule as the data show it, unless noted: active = inhibition above about 30%; inconclusive = no clear call, values can overlap the other calls; inactive = below that.

SMILES	BJeLR lethal	Autofluor counter	BoNT A protease	Anthrax LF inh2	BoNT-F LC inh
Cc1ccc(C2CC(=O)c3cnc(N4CCc5ccccc5C4)nc3C2)cc1 (stereo unspecified)	-3	19424*	?	-3	2
Cc1ccc(N2C(=O)N(CC(=O)Nc3cc(Cl)ccc3C)C(=O)C2C)cc1 (stereo unspecified)	-1	?	2	0	9
O=C(NCC1CCCO1)c1cc([N+](=O)[O-])ccc1N1CCC(Cc2ccccc2)CC1 (stereo unspecified)	·	4183	0	4	-10
CCOC(=O)C1=C(Cn2cnc3ccccc32)NC(=O)NC1c1ccc(OC)cc1 (stereo unspecified)	4	16933*	-1	2	-1
COc1ccc2c(c1)CC1(CN2C)C(=O)NC(=O)N(c2ccc(F)cc2)C1=O (stereo unspecified)	5	22766*	0	-1	0
COC(=O)C1=CN(CC2CCCO2)C=C(C(=O)OC)C1c1cccc(O)c1 (stereo unspecified)	2	3793	0	0	2
C1=C(CCNCC2CC2)CCCC1	-4	10768	0	-1	-6
CC12CCC(C(N)=O)(C1Br)C2(C)C (stereo unspecified)	-2	2139	0	1	0
COc1ccccc1NC(=O)CSc1nnc(-c2ccco2)n1Cc1ccco1	4	19643*	0	0	-1
CCn1c(SCC(=O)OC)nnc1-c1ccc(C)cc1	0	4594	-1	4	-2
COc1ccc(N2CCN(C(=O)CSc3nnc4n3C(C)(C)Cc3ccccc3-4)CC2)cc1	10	22079*	2	-2	1
O=C(NCc1ccco1)c1cc(-c2ccc(F)cc2)on1	14	22220*	3	-8	1
CCOC1=C2[C@H](c3ccc(CC)cc3)N(S(=O)(=O)c3ccc(C)cc3)C[C@H]2C(C#N)(C#N)C(C#N)(C#N)C1	·	5771	0	-3	-4
CNc1cc(C(F)(F)F)nc(-c2ccccn2)n1	1	19306*	?	0	3
CCOc1cc(C(=O)Nc2cccc3ncccc23)cc(OCC)c1OCC	-3	20303*	1	-1	-2
O=C(/C=C/c1ccc(Cl)cc1)NCCSc1ccccc1	-11	19211*	?	-4	2
CCCn1c(N)c(N(CCOC)C(=O)c2cccc(S(=O)(=O)N3CCCc4ccccc43)c2)c(=O)[nH]c1=O	0	5565	?	-3	-6
CSc1nc(C)cc(OCCNS(=O)(=O)c2ccc(C)cc2)n1	0	17261*	-6	-7	-7
CCC(=O)OCCNc1cc(Sc2nc3ccccc3s2)c2nonc2c1[N+](=O)[O-]	-17	15341	?	17	11
COc1ccc(S(=O)(=O)NCc2ccco2)cc1-c1nnc2c3ccccc3c(C)nn12	-8	20211*	7	-5	6
Cc1ccc2nsnc2c1S(=O)(=O)N(Cc1cc2cccc(C)c2[nH]c1=O)CC1CCCO1 (stereo unspecified)	23	11527	0	-1	-5
COc1ccc(NC(=O)COc2nc3ccccc3nc2N2CCOCC2)c(OC)c1	4	3807	-2	-4	-5
O=[N+]([O-])c1ccccc1/C=N/Nc1nccnc1Cl	-1	22518*	-1	-2	0
Cc1ncc2c(c1OC(=O)c1ccccc1)COC(C)(C)OC2	6	23118*	?	-1	-4
Cc1ccc(C(=O)O)cc1-c1ccc(/C=C2/NC(=O)N(c3ccccc3)C2=O)o1	-13	23411*	0	2	0
SMILES	BJeLR lethal	Autofluor counter	BoNT A protease	Anthrax LF inh2	BoNT-F LC inh
CC1CCc2c(sc(NC(=O)c3ccccc3C(=O)O)c2C#N)C1 (stereo unspecified)	-3	1999	0	-1	-7
Cn1nnnc1SCC(=O)Nc1ccccc1Br	-4	6161	-1	0	-1
COc1ccccc1CNC(=O)c1c(N)n(CCCN2CCOCC2)c2nc3ccccc3nc12	3	18665*	13	1	2
CN(C)CCNC(=O)c1ccc(Cl)s1	6	17028*	?	-1	-5
COc1cc(CNCc2ccc(SC)cc2)cc(OC)c1	5	2631	0	-1	-5
Cc1ccc(C)c(N2CCN(C(=O)CCCn3c(=S)[nH]c4cc5c(cc4c3=O)OCO5)CC2)c1	4	17273*	-3	0	-8
CC(=O)Nc1cc(-c2nn(CC(=O)N3CCCCC3)c(=O)c3ccccc23)ccc1N1CCOCC1	3	10719	0	-6	2
Cn1c(=O)[nH]c(=O)c2c1nc(Br)n2CCSc1nc2ccccc2o1	8	22279*	?	0	2
CCOC(=O)C1=C(c2ccccc2)N=c2s/c(=C\c3cc(OC)c(OC)c(OC)c3)c(=O)n2C1c1cccs1 (stereo unspecified)	1	3932	41*	34*	19
C=CCOc1cccn2c(N(C=O)Cc3ccc(OC)cc3)c(CC)nc12	·	3039	0	-4	0
O=C(Nc1ccccc1)N1CCSc2cc(Cl)ccc21	-4	20918*	-2	-1	-3
COc1ccc(-c2noc(CCC(=O)NCc3cccnc3)n2)cc1	-1	23172*	-1	1	-4
Cc1cc(C)c2c(=O)n3c(nc2c1)C(CC(C)C)NC(=O)c1cccnc1-3 (stereo unspecified)	·	4051	-1	-7	-7
O=C(Nc1sc2c(c1C(=O)NCc1cccnc1)CCCC2)c1ccco1	1	22004*	0	0	0
COc1ccc(CNc2oc(-c3cccc4ccccc34)nc2C#N)cc1	5	19935*	-1	-4	-3
Cc1sc(NC(=O)C2CC=CCC2C(=O)O)c(C(=O)OC(C)C)c1C (stereo unspecified)	-18	9612	0	-3	-1
Cc1ccc2c(CNCc3ccco3)cc(=O)oc2c1	11	23320*	0	-3	0
CCCOc1ccc(C(=O)NC(C)C(=O)O)cc1 (stereo unspecified)	-1	21313*	-3	-1	-4
COc1ccc(OC)c2c1C(=O)c1ccccc1C2=O	-8	·	·	·	·
CCCCCCN1C[C@H](n2cc(-c3ccc(F)cc3)nn2)[C@@H](O)C[C@@H]1c1ccc(Cl)cc1	·	2961	-1	2	3
Cc1ccc(C(=O)N2CCN(c3nc4ccccc4n3C)CC2)cc1	-3	3042	1	10	25
S=c1[nH]nc(C2CCCCC2)n1/N=C/c1ccc(Br)cc1	3	3651	-2	-11	5
Cc1ccc(-c2nc3ccc(Br)cn3c2Cc2cccc(Cl)c2)cc1	·	6819	2	-1	-4
CCCc1ccc(-c2cc(C(=O)NN3CCOCC3)c3ccccc3n2)cc1	-2	23255*	0	-9	0
CCN(CC)c1ccc2cc(-c3nc4ccccc4[nH]3)c(=O)oc2c1	12	14129	33*	28	59*
CN=C1SC(CC(=O)Nc2cc(Cl)ccc2Cl)C(=O)N1C (stereo unspecified)	6	21833*	2	0	7
Cn1c(SCC(=O)N2CCN(c3ccccc3)CC2)nnc1-c1ccncc1	2	3570	0	5	6

Source: PubChem BioAssay
